Measured values as given in ChEMBL document CHEMBL1961873, “Compounds: GSK PKIS; Assays: Nanosyn kinase panel” (2012).

How the values were obtained:
[1] = test system: Epidermal growth factor receptor (Homo sapiens), P00533 [T790M]; conditions: at 1 µM
[2] = test system: Epidermal growth factor receptor (Homo sapiens), P00533 [L858R,T790M]; conditions: at 0.1 µM
[3] = test system: Epidermal growth factor receptor (Homo sapiens), P00533 [L858R,T790M]; conditions: at 1 µM
[4] = biological target: Ephrin type-A receptor 2 (Homo sapiens) (UniProt P29317); conditions: at 0.1 µM
[5] = biological target: Ephrin type-A receptor 2 (Homo sapiens) (UniProt P29317); conditions: at 1 µM
[6] = biological target: T1, Ephrin type-A receptor 3 (Homo sapiens) (UniProt P29320); conditions: at 0.1 µM
T1 sequence (whole entry): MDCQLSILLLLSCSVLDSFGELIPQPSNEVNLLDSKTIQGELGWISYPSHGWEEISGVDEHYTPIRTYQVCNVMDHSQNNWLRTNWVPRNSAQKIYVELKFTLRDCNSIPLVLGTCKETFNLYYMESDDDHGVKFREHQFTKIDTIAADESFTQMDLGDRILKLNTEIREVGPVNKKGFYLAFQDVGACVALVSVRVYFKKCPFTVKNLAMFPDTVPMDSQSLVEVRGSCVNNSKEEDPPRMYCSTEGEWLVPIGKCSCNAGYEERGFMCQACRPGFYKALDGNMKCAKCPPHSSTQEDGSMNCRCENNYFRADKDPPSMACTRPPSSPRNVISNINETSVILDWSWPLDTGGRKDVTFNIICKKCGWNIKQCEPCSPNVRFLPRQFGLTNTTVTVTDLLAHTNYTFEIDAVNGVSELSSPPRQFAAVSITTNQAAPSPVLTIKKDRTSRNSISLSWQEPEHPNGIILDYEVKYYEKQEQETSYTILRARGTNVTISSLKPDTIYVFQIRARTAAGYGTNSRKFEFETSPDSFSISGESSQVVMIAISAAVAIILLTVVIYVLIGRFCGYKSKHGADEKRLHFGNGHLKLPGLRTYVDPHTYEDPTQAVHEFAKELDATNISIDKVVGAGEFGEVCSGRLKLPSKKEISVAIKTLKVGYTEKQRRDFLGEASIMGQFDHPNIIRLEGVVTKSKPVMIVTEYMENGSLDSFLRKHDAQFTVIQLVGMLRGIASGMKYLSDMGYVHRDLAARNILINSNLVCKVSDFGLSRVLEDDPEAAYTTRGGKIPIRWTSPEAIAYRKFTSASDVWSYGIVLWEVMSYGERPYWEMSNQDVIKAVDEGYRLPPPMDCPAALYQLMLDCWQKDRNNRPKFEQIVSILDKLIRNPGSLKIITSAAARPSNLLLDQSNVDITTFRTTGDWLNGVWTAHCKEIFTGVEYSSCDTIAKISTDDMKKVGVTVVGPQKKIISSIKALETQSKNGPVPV

[7] = biological target: T1, Ephrin type-A receptor 3 (Homo sapiens); conditions: at 1 µM
[8] = biological target: Ephrin type-A receptor 4 (Homo sapiens) (UniProt P54764); conditions: at 0.1 µM
[9] = biological target: Ephrin type-A receptor 4 (Homo sapiens) (UniProt P54764); conditions: at 1 µM
[10] = biological target: T2, Ephrin type-B receptor 2 (Homo sapiens) (UniProt P29323); conditions: at 0.1 µM
T2 sequence (whole entry): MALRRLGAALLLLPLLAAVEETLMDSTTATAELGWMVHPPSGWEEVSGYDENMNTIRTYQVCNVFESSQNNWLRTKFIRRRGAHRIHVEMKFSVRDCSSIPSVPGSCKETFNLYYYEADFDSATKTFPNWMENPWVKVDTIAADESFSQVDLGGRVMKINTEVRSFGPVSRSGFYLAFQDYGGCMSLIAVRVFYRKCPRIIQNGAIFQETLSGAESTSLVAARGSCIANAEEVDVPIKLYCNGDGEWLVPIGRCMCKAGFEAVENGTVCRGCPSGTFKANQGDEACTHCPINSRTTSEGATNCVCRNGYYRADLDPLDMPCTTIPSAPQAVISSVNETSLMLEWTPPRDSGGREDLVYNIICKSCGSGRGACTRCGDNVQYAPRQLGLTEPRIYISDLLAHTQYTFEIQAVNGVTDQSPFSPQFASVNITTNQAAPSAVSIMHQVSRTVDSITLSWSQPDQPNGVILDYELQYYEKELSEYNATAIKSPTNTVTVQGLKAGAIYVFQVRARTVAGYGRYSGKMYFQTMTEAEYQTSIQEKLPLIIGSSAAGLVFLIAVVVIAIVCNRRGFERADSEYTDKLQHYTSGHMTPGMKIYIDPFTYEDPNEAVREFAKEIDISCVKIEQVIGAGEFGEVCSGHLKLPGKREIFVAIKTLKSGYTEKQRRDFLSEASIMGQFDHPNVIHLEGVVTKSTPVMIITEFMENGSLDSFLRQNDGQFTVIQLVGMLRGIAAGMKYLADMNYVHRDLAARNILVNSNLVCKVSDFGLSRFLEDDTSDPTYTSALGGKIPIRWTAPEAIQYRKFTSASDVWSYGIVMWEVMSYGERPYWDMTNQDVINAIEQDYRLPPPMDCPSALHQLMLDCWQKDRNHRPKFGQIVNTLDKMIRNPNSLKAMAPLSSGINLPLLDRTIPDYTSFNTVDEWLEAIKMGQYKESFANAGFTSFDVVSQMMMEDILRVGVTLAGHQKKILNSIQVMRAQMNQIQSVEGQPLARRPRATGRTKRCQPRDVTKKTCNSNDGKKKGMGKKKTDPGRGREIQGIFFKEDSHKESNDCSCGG

[11] = biological target: T2, Ephrin type-B receptor 2 (Homo sapiens); conditions: at 1 µM
[12] = biological target: T3, Ephrin type-B receptor 3 (Homo sapiens) (UniProt P54753); conditions: at 0.1 µM
T3 sequence (whole entry): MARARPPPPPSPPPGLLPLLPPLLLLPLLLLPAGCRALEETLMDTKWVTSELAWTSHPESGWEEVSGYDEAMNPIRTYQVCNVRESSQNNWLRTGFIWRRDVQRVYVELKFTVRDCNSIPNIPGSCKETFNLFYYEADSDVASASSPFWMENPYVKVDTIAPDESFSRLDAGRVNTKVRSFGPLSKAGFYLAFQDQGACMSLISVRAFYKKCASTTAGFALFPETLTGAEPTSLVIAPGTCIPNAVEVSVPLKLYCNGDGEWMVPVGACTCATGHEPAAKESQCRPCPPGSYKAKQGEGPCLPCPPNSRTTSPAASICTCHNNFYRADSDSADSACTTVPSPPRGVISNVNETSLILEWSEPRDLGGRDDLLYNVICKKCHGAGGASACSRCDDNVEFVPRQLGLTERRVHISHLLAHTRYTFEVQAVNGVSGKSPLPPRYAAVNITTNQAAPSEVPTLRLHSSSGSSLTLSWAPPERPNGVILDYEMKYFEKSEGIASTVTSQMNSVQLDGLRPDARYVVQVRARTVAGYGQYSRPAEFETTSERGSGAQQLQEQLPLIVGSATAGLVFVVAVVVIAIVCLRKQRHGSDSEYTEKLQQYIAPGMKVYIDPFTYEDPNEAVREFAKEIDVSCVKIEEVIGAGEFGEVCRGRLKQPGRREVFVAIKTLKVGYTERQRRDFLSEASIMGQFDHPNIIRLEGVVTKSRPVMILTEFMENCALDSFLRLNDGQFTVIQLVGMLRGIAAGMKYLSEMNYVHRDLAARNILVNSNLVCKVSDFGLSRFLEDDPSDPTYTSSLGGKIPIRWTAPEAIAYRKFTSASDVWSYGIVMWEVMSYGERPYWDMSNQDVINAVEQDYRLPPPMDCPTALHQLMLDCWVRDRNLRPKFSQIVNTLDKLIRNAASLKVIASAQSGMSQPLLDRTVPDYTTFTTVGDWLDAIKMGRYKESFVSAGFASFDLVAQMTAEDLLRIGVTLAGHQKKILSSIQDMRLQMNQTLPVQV

[13] = biological target: T3, Ephrin type-B receptor 3 (Homo sapiens); conditions: at 1 µM
[14] = biological target: T4, Ephrin type-B receptor 4 (Homo sapiens) (UniProt P54760); conditions: at 0.1 µM
T4 sequence (whole entry): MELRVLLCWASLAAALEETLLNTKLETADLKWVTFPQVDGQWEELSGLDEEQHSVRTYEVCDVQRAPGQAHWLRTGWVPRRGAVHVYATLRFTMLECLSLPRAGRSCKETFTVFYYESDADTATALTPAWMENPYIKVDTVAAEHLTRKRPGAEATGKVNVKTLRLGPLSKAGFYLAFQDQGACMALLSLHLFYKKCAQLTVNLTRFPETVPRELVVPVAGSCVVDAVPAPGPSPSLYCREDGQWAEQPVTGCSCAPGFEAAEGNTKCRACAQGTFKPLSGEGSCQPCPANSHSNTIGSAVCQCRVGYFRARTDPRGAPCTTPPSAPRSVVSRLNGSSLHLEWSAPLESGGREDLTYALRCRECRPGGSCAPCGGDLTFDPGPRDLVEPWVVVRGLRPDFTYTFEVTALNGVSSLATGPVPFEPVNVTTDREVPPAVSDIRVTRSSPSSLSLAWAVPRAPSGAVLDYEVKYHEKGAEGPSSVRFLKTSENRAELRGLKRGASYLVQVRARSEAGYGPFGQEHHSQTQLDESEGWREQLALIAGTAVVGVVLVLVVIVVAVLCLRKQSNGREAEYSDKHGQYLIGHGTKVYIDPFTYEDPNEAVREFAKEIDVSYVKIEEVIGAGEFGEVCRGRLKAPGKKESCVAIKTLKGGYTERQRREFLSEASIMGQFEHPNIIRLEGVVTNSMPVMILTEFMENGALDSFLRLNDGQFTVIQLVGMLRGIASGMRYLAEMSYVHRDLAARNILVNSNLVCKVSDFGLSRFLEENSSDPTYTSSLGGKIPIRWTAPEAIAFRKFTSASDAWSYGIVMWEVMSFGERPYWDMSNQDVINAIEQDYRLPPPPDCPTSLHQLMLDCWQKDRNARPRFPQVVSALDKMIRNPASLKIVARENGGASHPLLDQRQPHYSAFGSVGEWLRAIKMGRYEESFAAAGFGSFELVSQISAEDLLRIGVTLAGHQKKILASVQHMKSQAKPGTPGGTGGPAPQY

[15] = biological target: T4, Ephrin type-B receptor 4 (Homo sapiens); conditions: at 1 µM
[16] = biological target: Receptor tyrosine-protein kinase erbB-2 (Homo sapiens) (UniProt P04626); conditions: at 0.1 µM
[17] = biological target: Receptor tyrosine-protein kinase erbB-2 (Homo sapiens) (UniProt P04626); conditions: at 1 µM
[18] = biological target: Receptor tyrosine-protein kinase erbB-4 (Homo sapiens) (UniProt Q15303); conditions: at 0.1 µM
[19] = biological target: Receptor tyrosine-protein kinase erbB-4 (Homo sapiens) (UniProt Q15303); conditions: at 1 µM
[20] = biological target: Tyrosine-protein kinase Fer (Homo sapiens) (UniProt P16591); conditions: at 0.1 µM;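 also: reported figures are averaged percent inhibition of FER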

Chain of Epidermal growth factor receptor (Homo sapiens), P00533 [T790M] (P00533 whole entry T790M): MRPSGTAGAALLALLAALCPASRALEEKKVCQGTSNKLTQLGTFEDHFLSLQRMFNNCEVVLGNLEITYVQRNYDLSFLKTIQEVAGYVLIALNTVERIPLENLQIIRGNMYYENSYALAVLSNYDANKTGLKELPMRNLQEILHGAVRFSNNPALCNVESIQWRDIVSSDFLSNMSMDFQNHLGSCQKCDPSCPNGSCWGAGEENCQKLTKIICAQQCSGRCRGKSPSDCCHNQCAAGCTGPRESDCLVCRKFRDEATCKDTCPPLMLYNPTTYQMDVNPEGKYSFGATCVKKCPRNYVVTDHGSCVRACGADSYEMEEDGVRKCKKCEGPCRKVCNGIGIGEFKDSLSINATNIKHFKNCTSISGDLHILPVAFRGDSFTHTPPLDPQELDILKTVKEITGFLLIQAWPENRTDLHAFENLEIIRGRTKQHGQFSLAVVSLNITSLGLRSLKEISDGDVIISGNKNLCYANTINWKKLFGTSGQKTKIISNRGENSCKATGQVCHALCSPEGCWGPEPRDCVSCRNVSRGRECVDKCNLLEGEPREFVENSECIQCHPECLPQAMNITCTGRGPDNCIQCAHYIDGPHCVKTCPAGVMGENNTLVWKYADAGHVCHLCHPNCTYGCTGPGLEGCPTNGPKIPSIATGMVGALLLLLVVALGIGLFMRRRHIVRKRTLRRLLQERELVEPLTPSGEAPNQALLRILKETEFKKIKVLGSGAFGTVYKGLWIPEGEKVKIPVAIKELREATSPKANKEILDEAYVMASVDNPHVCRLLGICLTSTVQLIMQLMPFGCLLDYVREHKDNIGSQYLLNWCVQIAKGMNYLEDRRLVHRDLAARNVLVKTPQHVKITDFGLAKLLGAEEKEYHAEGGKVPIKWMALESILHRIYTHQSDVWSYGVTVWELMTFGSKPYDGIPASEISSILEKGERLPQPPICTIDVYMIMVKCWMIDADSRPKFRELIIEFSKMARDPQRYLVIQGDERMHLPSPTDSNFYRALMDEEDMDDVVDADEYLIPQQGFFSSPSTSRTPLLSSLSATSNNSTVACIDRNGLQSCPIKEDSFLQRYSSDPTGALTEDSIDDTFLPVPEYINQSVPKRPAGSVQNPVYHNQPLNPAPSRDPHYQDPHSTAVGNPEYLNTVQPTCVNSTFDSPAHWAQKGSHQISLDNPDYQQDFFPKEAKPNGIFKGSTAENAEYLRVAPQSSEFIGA
Chain of Receptor tyrosine-protein kinase erbB-4 (Homo sapiens) (Q15303 whole entry): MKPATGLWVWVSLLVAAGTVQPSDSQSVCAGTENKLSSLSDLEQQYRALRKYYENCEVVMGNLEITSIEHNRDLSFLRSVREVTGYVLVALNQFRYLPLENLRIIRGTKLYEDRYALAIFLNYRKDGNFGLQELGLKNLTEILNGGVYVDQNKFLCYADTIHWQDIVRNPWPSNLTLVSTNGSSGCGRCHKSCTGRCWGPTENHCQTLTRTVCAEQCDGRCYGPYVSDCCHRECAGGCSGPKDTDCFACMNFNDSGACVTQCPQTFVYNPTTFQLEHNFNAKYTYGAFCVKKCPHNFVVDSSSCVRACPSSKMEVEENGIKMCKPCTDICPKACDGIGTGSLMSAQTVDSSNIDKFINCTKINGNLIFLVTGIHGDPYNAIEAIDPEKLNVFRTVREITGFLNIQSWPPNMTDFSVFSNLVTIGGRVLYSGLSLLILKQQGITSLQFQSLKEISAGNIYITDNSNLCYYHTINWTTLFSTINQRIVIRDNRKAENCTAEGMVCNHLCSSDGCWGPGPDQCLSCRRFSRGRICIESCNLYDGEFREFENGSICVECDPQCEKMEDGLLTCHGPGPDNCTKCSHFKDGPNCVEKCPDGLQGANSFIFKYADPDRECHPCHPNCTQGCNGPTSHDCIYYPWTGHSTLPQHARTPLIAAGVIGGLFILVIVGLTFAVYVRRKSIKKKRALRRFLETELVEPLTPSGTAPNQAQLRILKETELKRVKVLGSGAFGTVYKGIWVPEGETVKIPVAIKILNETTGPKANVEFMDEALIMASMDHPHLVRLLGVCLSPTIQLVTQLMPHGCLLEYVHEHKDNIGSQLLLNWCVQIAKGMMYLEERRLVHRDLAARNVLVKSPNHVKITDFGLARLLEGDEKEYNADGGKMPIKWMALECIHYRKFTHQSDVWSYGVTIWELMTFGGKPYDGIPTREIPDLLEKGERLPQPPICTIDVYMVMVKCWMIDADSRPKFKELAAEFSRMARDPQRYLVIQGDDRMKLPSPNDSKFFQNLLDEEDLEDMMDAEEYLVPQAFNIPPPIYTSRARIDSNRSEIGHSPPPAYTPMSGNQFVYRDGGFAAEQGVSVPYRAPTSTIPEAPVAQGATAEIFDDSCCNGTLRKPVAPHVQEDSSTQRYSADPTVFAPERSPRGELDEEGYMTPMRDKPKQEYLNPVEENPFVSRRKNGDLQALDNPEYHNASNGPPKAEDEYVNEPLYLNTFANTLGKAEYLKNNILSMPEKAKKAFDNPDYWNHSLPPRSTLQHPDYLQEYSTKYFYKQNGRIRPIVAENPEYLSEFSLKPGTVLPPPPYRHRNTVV
Chain of Receptor tyrosine-protein kinase erbB-2 (Homo sapiens) (P04626 whole entry): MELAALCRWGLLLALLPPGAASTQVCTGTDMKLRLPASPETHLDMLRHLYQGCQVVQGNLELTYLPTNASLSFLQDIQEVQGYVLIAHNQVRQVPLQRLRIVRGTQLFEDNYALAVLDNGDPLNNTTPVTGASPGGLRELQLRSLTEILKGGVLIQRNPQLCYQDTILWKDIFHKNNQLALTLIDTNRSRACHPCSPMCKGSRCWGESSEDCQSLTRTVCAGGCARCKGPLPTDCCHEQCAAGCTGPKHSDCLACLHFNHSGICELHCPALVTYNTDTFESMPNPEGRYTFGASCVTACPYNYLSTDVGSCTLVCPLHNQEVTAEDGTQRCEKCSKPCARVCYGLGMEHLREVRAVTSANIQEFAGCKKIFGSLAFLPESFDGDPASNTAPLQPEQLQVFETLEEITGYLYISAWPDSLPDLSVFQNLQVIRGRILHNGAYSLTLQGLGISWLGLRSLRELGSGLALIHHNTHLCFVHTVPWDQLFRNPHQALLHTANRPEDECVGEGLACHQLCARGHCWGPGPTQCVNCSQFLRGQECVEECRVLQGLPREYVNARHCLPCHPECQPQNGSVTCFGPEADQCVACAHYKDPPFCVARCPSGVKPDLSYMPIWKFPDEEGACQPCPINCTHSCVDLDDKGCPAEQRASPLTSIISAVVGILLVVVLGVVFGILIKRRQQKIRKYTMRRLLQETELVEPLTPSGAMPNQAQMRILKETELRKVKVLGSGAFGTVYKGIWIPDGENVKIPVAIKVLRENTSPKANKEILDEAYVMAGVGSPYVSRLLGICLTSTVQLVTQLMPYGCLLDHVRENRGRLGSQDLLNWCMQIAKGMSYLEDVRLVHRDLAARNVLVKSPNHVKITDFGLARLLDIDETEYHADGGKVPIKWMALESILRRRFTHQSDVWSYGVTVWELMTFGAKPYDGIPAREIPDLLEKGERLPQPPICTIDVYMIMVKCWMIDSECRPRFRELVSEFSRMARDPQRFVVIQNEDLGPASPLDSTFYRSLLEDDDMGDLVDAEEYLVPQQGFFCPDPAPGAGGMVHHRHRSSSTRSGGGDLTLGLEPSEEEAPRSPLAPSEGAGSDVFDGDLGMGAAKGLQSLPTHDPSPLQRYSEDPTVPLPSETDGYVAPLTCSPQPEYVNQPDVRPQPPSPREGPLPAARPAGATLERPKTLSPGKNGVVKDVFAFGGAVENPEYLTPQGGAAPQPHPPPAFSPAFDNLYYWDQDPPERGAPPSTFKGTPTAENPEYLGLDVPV
Chain of Epidermal growth factor receptor (Homo sapiens), P00533 [L858R,T790M] (P00533 whole entry T790M/L858R, looked up): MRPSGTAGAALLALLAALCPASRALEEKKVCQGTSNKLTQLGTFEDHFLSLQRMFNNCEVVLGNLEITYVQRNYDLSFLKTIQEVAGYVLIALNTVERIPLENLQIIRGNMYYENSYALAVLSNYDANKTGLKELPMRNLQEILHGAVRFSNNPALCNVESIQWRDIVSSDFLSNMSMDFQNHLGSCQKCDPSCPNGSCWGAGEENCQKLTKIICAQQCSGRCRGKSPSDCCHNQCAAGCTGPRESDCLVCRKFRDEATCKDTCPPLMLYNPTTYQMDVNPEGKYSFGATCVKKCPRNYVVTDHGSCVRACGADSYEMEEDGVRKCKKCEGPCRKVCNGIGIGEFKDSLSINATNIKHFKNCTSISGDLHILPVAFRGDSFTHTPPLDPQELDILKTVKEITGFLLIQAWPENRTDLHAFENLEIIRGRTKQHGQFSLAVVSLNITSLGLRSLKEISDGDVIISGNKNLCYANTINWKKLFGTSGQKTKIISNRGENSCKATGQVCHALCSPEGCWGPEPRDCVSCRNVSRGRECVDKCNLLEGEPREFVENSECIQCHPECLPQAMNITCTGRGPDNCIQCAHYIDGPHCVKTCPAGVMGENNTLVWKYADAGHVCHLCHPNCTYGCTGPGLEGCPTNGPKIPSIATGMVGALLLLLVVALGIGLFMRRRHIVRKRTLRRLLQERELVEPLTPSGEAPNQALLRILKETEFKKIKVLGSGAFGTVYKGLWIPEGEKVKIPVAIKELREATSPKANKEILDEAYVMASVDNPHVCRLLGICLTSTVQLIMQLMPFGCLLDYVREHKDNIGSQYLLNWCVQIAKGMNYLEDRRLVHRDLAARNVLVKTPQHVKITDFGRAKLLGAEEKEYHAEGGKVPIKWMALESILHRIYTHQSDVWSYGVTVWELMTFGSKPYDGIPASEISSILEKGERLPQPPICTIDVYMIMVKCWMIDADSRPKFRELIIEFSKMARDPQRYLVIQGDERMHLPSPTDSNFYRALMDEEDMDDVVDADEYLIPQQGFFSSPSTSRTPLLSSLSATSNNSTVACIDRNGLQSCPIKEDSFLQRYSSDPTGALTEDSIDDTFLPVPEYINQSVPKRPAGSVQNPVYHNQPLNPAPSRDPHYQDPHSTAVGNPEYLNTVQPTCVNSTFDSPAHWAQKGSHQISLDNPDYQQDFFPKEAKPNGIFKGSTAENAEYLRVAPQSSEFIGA

Row | SMILES | inhibition [1] [%] | inhibition [2] [%] | inhibition [3] [%] | inhibition [4] [%] | inhibition [5] [%] | inhibition [6] [%] | inhibition [7] [%] | inhibition [8] [%] | inhibition [9] [%] | inhibition [10] [%] | inhibition [11] [%] | inhibition [12] [%] | inhibition [13] [%] | inhibition [14] [%] | inhibition [15] [%] | inhibition [16] [%] | inhibition [17] [%] | inhibition [18] [%] | inhibition [19] [%] | inhibition [20] [%]
1 | CCCN1CCC(c2ccc(Nc3nc(Nc4cc(F)ccc4C(N)=O)c4cc[nH]c4n3)c(OC)c2)CC1 | 81.7 | 53.7 | 89.1 | 1.29 | -0.82 | 3.91 | 4.22 | 6.74 | 12.9 | 6.06 | 8.57 | 7.06 | 2.33 | 3.08 | 2.91 | 5.68 | 12.9 | 34.8 | 76.3 | 77
2 | CC(=O)NCc1cccc(C#Cc2cncnc2Nc2ccc(OCc3cccc(F)c3)c(Cl)c2)c1 | 0.3 | 1.41 | 1.74 | -3.31 | -4.19 | -2.09 | 0.64 | -2.22 | – | 0.63 | -0.33 | 2.82 | 2.99 | 0.57 | 2.91 | -0.95 | -0.83 | 11.6 | 50.4 | 2.72
3 | CCNC(=O)O[C@H]1CN[C@H](C#Cc2cc3ncnc(Nc4ccc(OCc5cccc(F)c5)c(Cl)c4)c3s2)C1 | 10.6 | 2.62 | 4.48 | 3.3 | 2.25 | 6.99 | 4.34 | 8.98 | 6.16 | 8.39 | 4.8 | 3.91 | 5.16 | 3.25 | 4.36 | 8.63 | 60.4 | 94.2 | 101 | 4.88
4 | Cc1cccc(Nc2ncc(-c3ccccc3)o2)c1 | 2.62 | -0.51 | 1.2 | 2.27 | 1.53 | 2.3 | 2.7 | 5.68 | 5.88 | 0.55 | 2.78 | 1.56 | 2.29 | 2.8 | 3.6 | 2.48 | 2.62 | 3.46 | 8.57 | 3.24
5 | NC(=O)c1sc(-n2cnc3ccc(C(F)(F)F)cc32)cc1OCc1ccccc1Br | 4.07 | -0.44 | 3.88 | -2.06 | -1.67 | 2.19 | 5.58 | 10.1 | 8.59 | 5.67 | 7.8 | 7.23 | 4.9 | -1.54 | 0.48 | 1.83 | 1.49 | 6.27 | 10.9 | 2.63
6 | CCN1CCC(CC(=O)Nc2n[nH]c3nnc(-c4cccc(F)c4F)cc23)CC1 | 3.4 | 1.92 | 1.26 | 0.75 | 1.02 | 3.31 | 2.84 | 5.3 | 7.67 | -4.82 | 3.83 | 2.04 | 5.11 | -0.34 | 1.27 | 2.4 | 3.76 | 3.77 | 10.1 | -0.6
7 | CNC(=O)c1cccc(C#Cc2cncnc2Nc2ccc(OCc3cccc(F)c3)c(Cl)c2)c1 | 4.1 | -0.69 | 1.65 | 2.11 | -0.11 | 1.08 | 0.39 | 5.81 | 6.8 | 3.54 | 6.47 | 0.65 | 1.29 | -1.02 | 0.31 | -1.06 | 23.7 | 17.6 | 58.4 | 1.71
8 | CS(=O)(=O)CCNCc1ccc(-c2ccc3ncnc(Nc4ccc(OCc5ccccc5)c(C(F)(F)F)c4)c3c2)o1 | 2.12 | 3.43 | 0.97 | 2.24 | 0.59 | 8.45 | 2.73 | 6.33 | 7.84 | 7.71 | 5.29 | 2.9 | 3.77 | 3.21 | 3.55 | -0.56 | 10.4 | 9.71 | 33.4 | 4.03
9 | Nc1nc(-c2ccc(F)cc2)c(-c2ccc3ncccc3n2)s1 | 5.63 | 4.54 | 14.7 | 0.69 | 0.59 | 5.86 | 6.22 | 9.7 | 14.6 | 9.15 | 15.2 | 5.51 | 5.14 | 1.8 | 5.58 | 4.65 | 6.61 | 16.8 | 48.5 | 2.2
